From PubChem BioAssay
Hits are enriched below; roughly 2.4% of the tested compounds scored in any of these assays.
CHO-K1 Ca PAM = M1 PAM counterscreen hit in parental CHO-K1 cells. ATP EC20, Fluo-8 calcium fluorescence; 0% at ATP EC20, 100% at ATP max. activation, % at 3 µM. 0.02% of 360,000 active. AID 602247;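 active means activation above the run cutoff, the mean activation of all test compounds plus 3 SD, cut at about 40% in these data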;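 further: peak over basal fluorescence ratio in a 140 s read after ATP addition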
M1 ag = agonists of human M1 muscarinic receptor. CHO-K1 hM1, Fluo-8 calcium fluorescence, agonist mode; 0% DMSO, 100% acetylcholine EC100. activation, % at 3 µM. 0.33% of 360,000 active. AID 588814;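 active means activation above the run's mean compound activation plus 3 SD, cut at about 16% in these data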;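 further: peak over basal fluorescence ratio within a 140 s kinetic read after compound addition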
Target sequence (P11229 whole entry, looked up): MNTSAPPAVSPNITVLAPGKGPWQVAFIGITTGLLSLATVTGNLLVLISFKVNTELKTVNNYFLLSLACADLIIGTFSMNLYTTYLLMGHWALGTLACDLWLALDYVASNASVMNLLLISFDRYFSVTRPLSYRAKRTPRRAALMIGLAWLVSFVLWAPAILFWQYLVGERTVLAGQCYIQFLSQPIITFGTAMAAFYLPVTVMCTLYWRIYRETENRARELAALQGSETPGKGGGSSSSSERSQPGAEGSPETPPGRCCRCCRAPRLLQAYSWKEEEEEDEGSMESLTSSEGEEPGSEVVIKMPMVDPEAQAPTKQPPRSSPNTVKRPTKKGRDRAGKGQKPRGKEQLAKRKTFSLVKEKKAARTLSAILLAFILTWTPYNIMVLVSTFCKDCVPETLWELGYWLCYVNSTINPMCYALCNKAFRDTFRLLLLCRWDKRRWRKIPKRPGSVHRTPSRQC
CHRM1 PAM = potentiates human M1 receptor response to acetylcholine; CHO-K1 hM1, Fluo-8 calcium fluorescence, ACh EC20; 0% = ACh EC20, 100% = maximal ACh; activation, % at 3 µM; 0.088% of 360,000 active; in the data active means activation above about 19%, passing the limit was not always enough
M1 antag = human CHRM1 antagonism | inhibition, % at 3 µM | P11229 | 1.3% of 360,000 active | CHO-K1 hM1, Fluo-8 calcium fluorescence, ACh EC80 antagonist;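 active means percent inhibition above its own plate's cutoff, namely the mean of that plate's compound wells plus 3 SD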;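 further: peak over basal fluorescence ratio during 140 s after agonist addition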
M1 ag parental = M1 agonist counterscreen hit in parental CHO-K1 cells; Fluo-8 calcium fluorescence; scaled to maximal ATP response, vehicle zero; activation, % at 3 µM; 0.48% of 360,000 active; AID 602248; in the data active means activation above about 15%;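 further: untransfected CHO-K1 host cells lacking M1 receptor as counterscreen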
CHO-K1 Ca antag = nonselective inhibitor or artifact in parental CHO-K1 cells; ATP-induced calcium, Fluo-8 fluorescence; inhibition, % at 3 µM; 0.6% of 360,000 active; AID 602250;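 active means inhibition above a per-plate cutoff, the plate's mean sample inhibition plus 3 SD, cut at about 24% in these data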
Numbers stand for hits; 0 = inactive; - = no result shown.

SMILES	CHO-K1 Ca PAM	M1 ag	CHRM1 PAM	M1 antag	M1 ag parental	CHO-K1 Ca antag
Cc1[nH][nH]c(=O)c1C(c1c(C)[nH][nH]c1=O)c1cn(Cc2ccc(Cl)c(Cl)c2)c2ccccc12	0	20	0	0	0	0
Cc1cc(C)cc(C(=O)N2CCCCCC2)c1	0	0	0	0	0	0
CCO[C@@H]1OC(C(=O)NCc2ccccc2)=C[C@H](c2ccc(Br)cc2)[C@H]1CCCO	0	0	0	68	0	0
Cc1ccc2c(c1)NC(=O)C(CC(=O)Nc1ccc(CN3CCC(C)CC3)cc1)O2 (stereo not drawn)	0	0	0	101.0	0	0
CCOC(=O)C1CCCN(C(=O)c2ccc(S(=O)(=O)N3CCCC3)cc2)C1 (stereo not drawn)	0	0	0	38.8	0	0
NC(=O)c1c(N)[nH]c(C(=O)c2ccccc2)c1-c1ccccc1Br	0	-	-	-	0	0
N#Cc1ccc(OCC(=O)OCC(=O)Nc2sccc2C(N)=O)cc1	0	0	0	0	16	0
CC(=O)Nc1cccc(NC(=O)CSc2ncc(-c3ccc(Cl)cc3)n2Cc2ccco2)c1	0	0	0	26.3	0	0
CCCC[n+]1ccn(-c2nc3ccccc3nc2[N-]S(=O)(=O)c2ccc(C)cc2)c1	0	0	0	0	0	0
O=C(CN1CCCCC1)N1CCCc2ccccc21	0	0	0	0	0	0
N#Cc1ccccc1OCCCN1CCC(Cc2ccccc2)CC1	0	0	0	35	0	0
FC(F)Sc1ccc(NC(=S)NC2CCCCC2)cc1	0	0	0	0	0	0
Cc1ccccc1C(=O)N1CCN(c2ccc(NC(=S)NC(=O)c3ccco3)cc2)CC1	0	0	0	0	15	0
O=C(CCN1C(=O)C2CC=CCC2C1=O)Nc1cc(C(F)(F)F)ccc1N1CCCC1 (stereo not drawn)	0	0	0	0	0	0
CSCCC(NC(=O)c1ccco1)C(=O)N1CCCC(C(F)(F)F)C1 (stereo not drawn)	0	0	0	0	0	0
O=S1(=O)CC(N2CCN(CCO)CC2)CN1C1CCCCC1 (stereo not drawn)	0	0	0	0	0	0
CCN(CC(=O)NC1CCS(=O)(=O)C1)S(=O)(=O)c1ccc(Cl)cc1C(F)(F)F (stereo not drawn)	0	0	0	0	0	0
CCOC(=O)C1(CC2CC2)CCN(Cc2ccc(OC)cc2F)CC1	0	0	0	28	0	0
CC1CCCCc2nc3c(c(=O)n21)CCCC3 (stereo not drawn)	0	0	0	0	0	0
O=C(c1ccc(Cl)cc1)N1CCN(c2ncccn2)CC1	0	0	0	0	0	0
c1ccc(-c2ccc(CN3CCN(c4ncccn4)CC3)cc2)cc1	0	0	0	0	0	25
CCOC(=O)C1CCCN(CCC(=O)Nc2ccc(C)c(C)c2)C1 (stereo not drawn)	0	0	0	0	0	0
CN1CCN(C(=S)c2ccc(-c3cc(Cl)ccc3Cl)o2)CC1	0	0	0	0	0	0
Cc1cc(O)c(C(=O)/C=C/c2cccc([N+](=O)[O-])c2)c(=O)o1	0	0	0	0	0	0
O=C(Nc1cccc(Cl)c1)c1ccccc1NC(=O)C1CCCCC1C(=O)O (stereo not drawn)	0	0	0	0	0	0
SMILES	CHO-K1 Ca PAM	M1 ag	CHRM1 PAM	M1 antag	M1 ag parental	CHO-K1 Ca antag
O=C(CNC(=O)c1ccccc1)NCCc1ccc(O)c(O)c1	0	0	31	0	0	0
CCN(CC)c1ccc(C2C(C(=O)OCCOC(C)C)=C(C)NC3=C2C(=O)CCC3)cc1 (stereo not drawn)	0	0	0	90	0	0
Oc1cc(-c2cccnc2)cc2cccnc12	0	0	0	0	0	71.8
CCOC(=O)c1nn(-c2ccccc2C)c(=O)cc1OCC(=O)N1CCN(c2ccccc2)CC1	0	0	0	0	0	0
O=C(Nc1ccc(S(=O)(=O)N2CCCC2)cc1)c1ccc(OCC2CCCO2)cc1 (stereo not drawn)	0	0	0	0	0	0
COC(=O)c1cc2c(ccn2-c2ccc(F)cc2)n1Cc1ccc(OC(C)=O)cc1	0	0	0	0	21	0
COc1cc(NC(=O)Nc2nc(C(N)CCc3ccccc3)cs2)cc(OC)c1OC (stereo not drawn)	0	0	0	0	0	0
CC1(C)OC(=O)C2=C(C[C@@H](CCc3ccccc3)O[C@H]2C2CCCC2)O1	0	-	-	-	0	0
O=C(c1cc([N+](=O)[O-])ccc1N1CCOCC1)N1CCN(c2ccc([N+](=O)[O-])cc2)CC1	0	0	0	32.4	0	0
Cc1onc(-c2ccccc2)c1C(=O)NC(=S)NNC(=O)c1ccccc1O	0	74.2	0	0	77.0	0
COc1ccc(OCC(O)CN(C2CCCCC2)C2CCCCC2)cc1 (stereo not drawn)	0	0	0	0	0	26
C#CC(=O)CC1(CN(Cc2ccccc2)C(=O)OC(C)(C)C)CCCCC1	0	0	0	34	0	0
CC1=C(C(=O)N2CCCCCC2)CC(CC(=O)NCCc2ccccn2)C(=O)N1CCCN1CCCC1=O (stereo not drawn)	0	-	-	-	0	0
CCOC(=O)c1c(C)[nH]c(C(=O)COC(=O)c2ccc(N3CCCC3=O)cc2)c1C	0	0	0	0	0	27
O=c1[nH]c2c(oc3ccccc32)c(=O)n1Cc1ccccc1	0	0	0	0	0	0
O=C(O)C(Cc1c[nH]c2ccccc12)N1C(=O)c2ccccc2C1=O (stereo not drawn)	0	0	0	0	0	0
CC(=O)c1ccccc1OCCOCCOc1ccccc1C(C)=O	0	0	0	0	0	0
C=CCn1c(=S)[nH]c2cc(C(=O)Nc3ccc(F)cc3)ccc2c1=O	0	0	0	22.6	0	0
c1ccc(-c2csc3ncnc(NCCN4CCOCC4)c23)cc1	0	0	0	0	0	0
COc1ccc(-c2oc3ccc(-c4cc(OC)c(OC)c(OC)c4)cc3c2-c2ccc(OC)nc2)cc1	0	0	0	0	0	0
Cn1c(-c2ccc3c(c2)OCO3)cnc1NCc1cccc(Cl)c1	0	0	0	74	0	0
Cc1cc(SCn2nnc3ccccc3c2=O)nc2ccccc12	0	0	0	0	0	0
COc1cccc(-c2cnc(C(O)c3cccc(F)c3)[nH]2)c1 (stereo not drawn)	0	0	0	0	0	0
NS(=O)(=O)c1ccc(NC(=S)Nc2ccc(OCc3ccccc3)cc2)cc1	0	0	0	0	0	0
COc1ccc(CNC(=O)CCC(=O)n2ncc3cc(C)ccc32)cc1	0	0	0	0	0	24
